Experimental data as given in paper PMC7862700, “An all-to-all approach to the identification of sequence-specific readers for epigenetic DNA modifications on cytosine”.

Assays:
Test in all cases: DAPPL (digital affinity profiling via proximity ligation, sequencing); 10 mM Tris-HCl pH 7.5, 50 mM NaCl, 1 mM DTT, 4% glycerol, room temperature, 30 min; GST-TFs on glutathione beads, 16-mer random dsDNA library, 0.1% formaldehyde crosslink after washing; high values mean tight binding
[1] = target: T1, FLI1 (Homo sapiens, UniProt Q01543 1-452); conditions: protein: recombinant; tags: N-terminal GST; dsDNA, one strand shown
T1 sequence: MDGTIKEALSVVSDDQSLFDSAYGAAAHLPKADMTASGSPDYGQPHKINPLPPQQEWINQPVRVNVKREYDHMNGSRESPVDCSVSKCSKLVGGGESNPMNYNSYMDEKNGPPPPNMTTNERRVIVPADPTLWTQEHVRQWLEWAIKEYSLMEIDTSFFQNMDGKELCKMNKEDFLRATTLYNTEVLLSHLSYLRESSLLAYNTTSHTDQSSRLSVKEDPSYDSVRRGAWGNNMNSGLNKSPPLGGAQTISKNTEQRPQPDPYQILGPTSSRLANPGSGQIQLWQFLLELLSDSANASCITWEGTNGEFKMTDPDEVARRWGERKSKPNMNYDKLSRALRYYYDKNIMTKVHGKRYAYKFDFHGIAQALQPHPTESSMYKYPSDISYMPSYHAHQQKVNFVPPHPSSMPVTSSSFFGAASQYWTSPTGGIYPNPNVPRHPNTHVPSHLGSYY
Outline: (§1)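 GST fusions of human transcription factors were expressed in yeast and captured with glutathione beads. Once given DNA barcodes and pooled alongside a tag-only sample, they were incubated for 30 min at room temperature with 200 nmole of a random double-stranded 16-mer DNA library in Tris/NaCl/DTT/glycerol buffer, then washed, crosslinked (0.1% formaldehyde), proximity-ligated, PCR-amplified and sequenced on an Illumina NextSeq500. The binding signal of each hexamer is its read frequency for a factor divided by its frequency for the tag-only sample.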

[2] = target: T2, ELK1 (Homo sapiens, UniProt P19419 1-428); conditions: protein: recombinant; tags: N-terminal GST; dsDNA, one strand shown
T2 sequence: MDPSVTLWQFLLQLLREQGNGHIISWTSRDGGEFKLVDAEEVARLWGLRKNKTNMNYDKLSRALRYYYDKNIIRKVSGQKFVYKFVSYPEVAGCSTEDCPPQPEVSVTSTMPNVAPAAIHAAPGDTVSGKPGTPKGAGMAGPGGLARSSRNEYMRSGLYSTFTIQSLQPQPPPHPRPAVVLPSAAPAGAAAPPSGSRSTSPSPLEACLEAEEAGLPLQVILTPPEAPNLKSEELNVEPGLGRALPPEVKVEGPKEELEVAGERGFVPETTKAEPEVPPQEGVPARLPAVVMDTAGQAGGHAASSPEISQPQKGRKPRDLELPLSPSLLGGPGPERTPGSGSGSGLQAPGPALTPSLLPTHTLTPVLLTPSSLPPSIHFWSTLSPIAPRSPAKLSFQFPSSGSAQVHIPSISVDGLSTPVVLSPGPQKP
Outline: as §1

[3] = target: T3, GABPA (Homo sapiens, UniProt Q06546 1-454); conditions: protein: recombinant; tags: N-terminal GST; dsDNA, one strand shown
T3 sequence: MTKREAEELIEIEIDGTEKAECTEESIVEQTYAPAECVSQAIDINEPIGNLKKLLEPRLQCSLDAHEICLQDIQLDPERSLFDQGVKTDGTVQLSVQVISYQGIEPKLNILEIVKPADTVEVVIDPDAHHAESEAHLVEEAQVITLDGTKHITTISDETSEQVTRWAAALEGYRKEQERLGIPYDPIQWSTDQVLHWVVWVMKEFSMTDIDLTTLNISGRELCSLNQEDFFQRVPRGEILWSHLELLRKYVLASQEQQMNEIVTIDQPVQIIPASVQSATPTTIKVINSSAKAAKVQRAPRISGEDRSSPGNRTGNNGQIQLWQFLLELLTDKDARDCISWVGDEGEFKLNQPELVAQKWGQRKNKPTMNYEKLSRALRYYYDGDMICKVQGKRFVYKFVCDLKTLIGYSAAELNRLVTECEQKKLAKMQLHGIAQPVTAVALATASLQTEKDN
Outline: as §1

[4] = target: T4, ERG (Homo sapiens, UniProt P11308 1-479); conditions: protein: recombinant; tags: N-terminal GST; dsDNA, one strand shown
T4 sequence: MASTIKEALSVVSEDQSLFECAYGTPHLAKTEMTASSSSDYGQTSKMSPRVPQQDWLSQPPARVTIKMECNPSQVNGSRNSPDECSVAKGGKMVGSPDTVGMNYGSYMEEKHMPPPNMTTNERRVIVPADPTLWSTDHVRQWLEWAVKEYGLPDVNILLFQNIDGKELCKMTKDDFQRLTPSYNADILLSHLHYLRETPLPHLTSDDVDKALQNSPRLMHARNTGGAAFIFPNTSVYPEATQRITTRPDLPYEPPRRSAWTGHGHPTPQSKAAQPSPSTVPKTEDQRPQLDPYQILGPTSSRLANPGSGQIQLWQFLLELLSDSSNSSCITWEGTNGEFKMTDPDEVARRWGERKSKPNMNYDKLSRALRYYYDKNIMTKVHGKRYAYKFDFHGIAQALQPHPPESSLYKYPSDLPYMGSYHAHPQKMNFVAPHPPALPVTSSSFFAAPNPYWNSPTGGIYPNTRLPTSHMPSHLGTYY
Outline: as §1

[5] = target: ELF1 (Homo sapiens, UniProt P32519 1-619); conditions: protein: recombinant; tags: N-terminal GST; dsDNA, one strand shown
Chain of ELF1 (P32519 whole entry): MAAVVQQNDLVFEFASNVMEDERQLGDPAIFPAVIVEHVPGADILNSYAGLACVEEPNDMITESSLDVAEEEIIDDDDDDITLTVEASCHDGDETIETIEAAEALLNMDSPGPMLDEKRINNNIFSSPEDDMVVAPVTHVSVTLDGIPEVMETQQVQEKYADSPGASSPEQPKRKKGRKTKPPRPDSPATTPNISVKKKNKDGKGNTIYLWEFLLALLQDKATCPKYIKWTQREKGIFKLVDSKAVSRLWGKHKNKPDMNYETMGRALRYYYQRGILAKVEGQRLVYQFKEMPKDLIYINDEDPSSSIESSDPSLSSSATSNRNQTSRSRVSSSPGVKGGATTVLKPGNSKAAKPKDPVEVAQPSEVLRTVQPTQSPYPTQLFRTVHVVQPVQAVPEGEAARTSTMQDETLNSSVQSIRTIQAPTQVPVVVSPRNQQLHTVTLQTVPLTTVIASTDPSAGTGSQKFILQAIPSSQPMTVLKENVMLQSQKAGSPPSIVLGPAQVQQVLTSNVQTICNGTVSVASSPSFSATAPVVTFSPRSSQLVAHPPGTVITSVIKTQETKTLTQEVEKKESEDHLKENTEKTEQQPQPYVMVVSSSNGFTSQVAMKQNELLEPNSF
Outline: as §1

[6] = target: T5, EHF (Homo sapiens, UniProt Q9NZC4 1-300); conditions: protein: recombinant; tags: N-terminal GST; dsDNA, one strand shown
T5 sequence: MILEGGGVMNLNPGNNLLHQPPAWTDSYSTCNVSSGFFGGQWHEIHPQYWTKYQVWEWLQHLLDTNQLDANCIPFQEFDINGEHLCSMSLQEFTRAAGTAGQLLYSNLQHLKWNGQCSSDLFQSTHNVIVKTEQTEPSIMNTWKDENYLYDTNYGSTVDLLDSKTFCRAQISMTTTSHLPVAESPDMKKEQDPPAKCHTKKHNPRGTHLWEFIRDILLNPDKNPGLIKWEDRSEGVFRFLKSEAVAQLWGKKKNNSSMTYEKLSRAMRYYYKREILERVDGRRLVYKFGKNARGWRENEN
Outline: as §1

[7] = target: SPI1 (Homo sapiens, UniProt P17947 1-270); conditions: protein: recombinant; tags: N-terminal GST; dsDNA, one strand shown
Outline: as §1

[8] = target: SPIB (Homo sapiens, UniProt Q01892 1-262); conditions: protein: recombinant; tags: N-terminal GST; dsDNA, one strand shown
Chain of SPIB (Q01892 whole entry): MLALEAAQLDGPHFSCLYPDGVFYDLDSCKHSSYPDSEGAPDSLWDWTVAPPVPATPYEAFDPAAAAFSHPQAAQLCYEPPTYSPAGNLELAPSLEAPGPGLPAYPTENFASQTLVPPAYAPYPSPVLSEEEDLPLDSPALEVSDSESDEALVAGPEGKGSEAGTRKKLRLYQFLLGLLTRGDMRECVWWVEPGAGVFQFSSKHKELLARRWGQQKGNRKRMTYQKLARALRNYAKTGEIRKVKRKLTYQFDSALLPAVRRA
Outline: as §1

[9] = target: T6, ELK3 (Homo sapiens, UniProt P41970 1-407); conditions: protein: recombinant; tags: N-terminal GST; dsDNA, one strand shown
T6 sequence: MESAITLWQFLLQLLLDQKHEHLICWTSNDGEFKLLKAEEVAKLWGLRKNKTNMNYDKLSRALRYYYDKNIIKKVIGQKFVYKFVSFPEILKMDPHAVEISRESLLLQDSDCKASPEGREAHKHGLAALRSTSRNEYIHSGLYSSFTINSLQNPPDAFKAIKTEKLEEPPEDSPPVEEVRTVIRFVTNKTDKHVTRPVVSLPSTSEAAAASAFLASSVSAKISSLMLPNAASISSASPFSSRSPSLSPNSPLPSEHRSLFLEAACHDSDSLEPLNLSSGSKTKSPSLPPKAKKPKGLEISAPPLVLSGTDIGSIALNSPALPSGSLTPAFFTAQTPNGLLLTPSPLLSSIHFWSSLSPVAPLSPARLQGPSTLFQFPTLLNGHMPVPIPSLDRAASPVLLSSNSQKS
Outline: as §1

[10] = target: T7, FEV (Homo sapiens, UniProt Q99581 1-238); conditions: protein: recombinant; tags: N-terminal GST; dsDNA, one strand shown
T7 sequence: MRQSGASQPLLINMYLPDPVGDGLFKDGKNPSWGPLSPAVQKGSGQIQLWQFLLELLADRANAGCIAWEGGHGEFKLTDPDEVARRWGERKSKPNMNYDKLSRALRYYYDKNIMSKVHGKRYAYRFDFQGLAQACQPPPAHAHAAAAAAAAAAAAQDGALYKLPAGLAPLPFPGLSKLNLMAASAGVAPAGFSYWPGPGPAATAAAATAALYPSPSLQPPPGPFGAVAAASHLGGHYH
Outline: as §1

[11] = target: ETV5 (Homo sapiens, UniProt P41161 1-510); conditions: protein: recombinant; tags: N-terminal GST; dsDNA, one strand shown
Chain of ETV5 (P41161 whole entry): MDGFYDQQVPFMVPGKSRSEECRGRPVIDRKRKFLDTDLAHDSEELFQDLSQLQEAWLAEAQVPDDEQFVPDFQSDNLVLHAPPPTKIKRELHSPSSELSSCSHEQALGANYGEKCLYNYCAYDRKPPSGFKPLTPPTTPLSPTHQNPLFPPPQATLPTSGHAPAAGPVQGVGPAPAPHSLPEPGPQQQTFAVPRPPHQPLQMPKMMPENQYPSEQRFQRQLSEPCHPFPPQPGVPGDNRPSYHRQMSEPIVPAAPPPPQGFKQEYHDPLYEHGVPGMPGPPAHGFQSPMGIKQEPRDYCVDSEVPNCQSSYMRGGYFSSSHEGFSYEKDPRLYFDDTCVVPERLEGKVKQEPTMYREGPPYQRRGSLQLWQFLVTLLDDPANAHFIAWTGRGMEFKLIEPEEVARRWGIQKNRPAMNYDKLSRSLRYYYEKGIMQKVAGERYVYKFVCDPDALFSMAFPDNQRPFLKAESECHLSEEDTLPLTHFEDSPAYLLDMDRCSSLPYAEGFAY
Outline: as §1

[12] = target: HSF1 (Homo sapiens, UniProt Q00613 1-529); conditions: protein: recombinant; tags: N-terminal GST; chain copies: 3; dsDNA, one strand shown
Chain of HSF1 (Q00613 whole entry): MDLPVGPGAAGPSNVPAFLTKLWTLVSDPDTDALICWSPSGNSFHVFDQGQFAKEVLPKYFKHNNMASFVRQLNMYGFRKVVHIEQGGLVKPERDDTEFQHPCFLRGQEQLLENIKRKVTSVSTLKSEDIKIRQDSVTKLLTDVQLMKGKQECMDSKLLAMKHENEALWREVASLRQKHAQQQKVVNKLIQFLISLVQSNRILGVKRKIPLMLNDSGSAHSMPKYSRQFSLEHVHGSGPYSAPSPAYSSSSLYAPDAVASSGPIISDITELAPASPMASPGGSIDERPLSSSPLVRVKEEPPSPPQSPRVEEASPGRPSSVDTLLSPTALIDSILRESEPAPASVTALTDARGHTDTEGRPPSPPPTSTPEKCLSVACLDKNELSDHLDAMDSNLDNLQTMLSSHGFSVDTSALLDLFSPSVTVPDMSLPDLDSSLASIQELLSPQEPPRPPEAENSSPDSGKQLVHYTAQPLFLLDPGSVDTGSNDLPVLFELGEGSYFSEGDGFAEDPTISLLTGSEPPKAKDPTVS
Outline: as §1

[13] = target: T8, SPIC (Homo sapiens, UniProt Q8N5J4 1-248); conditions: protein: recombinant; tags: N-terminal GST; dsDNA, one strand shown
T8 sequence: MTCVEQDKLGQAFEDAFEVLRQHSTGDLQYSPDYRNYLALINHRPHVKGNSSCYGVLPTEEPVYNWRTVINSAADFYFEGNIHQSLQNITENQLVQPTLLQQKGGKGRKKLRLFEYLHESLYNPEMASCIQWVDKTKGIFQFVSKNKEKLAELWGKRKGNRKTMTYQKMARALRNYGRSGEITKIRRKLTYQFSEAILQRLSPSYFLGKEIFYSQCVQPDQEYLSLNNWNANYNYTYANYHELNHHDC
Outline: as §1

[14] = target: ELF4 (Homo sapiens, UniProt Q99607 1-663); conditions: protein: recombinant; tags: N-terminal GST; dsDNA, one strand shown
Chain of ELF4 (Q99607 whole entry): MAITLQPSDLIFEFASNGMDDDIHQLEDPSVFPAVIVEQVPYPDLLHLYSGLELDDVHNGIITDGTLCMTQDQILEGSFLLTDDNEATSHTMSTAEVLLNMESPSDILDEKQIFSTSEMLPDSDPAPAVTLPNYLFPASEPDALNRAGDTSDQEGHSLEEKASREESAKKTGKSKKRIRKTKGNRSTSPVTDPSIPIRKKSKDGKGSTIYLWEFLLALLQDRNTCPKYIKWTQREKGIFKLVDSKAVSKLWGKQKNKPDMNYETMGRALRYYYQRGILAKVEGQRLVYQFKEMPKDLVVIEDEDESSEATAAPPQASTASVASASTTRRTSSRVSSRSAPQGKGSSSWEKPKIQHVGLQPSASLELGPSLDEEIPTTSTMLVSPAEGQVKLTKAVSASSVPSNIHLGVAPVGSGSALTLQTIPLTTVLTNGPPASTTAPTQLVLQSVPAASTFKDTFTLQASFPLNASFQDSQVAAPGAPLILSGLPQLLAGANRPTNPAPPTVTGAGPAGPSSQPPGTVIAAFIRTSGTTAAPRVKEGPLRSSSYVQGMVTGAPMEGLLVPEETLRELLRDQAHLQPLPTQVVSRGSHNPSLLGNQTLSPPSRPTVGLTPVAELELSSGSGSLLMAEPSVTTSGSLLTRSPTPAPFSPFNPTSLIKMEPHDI
Outline: as §1

[15] = target: T9, ELK4 (Homo sapiens, UniProt P28324-2 1-405); conditions: protein: recombinant; tags: N-terminal GST; dsDNA, one strand shown
T9 sequence: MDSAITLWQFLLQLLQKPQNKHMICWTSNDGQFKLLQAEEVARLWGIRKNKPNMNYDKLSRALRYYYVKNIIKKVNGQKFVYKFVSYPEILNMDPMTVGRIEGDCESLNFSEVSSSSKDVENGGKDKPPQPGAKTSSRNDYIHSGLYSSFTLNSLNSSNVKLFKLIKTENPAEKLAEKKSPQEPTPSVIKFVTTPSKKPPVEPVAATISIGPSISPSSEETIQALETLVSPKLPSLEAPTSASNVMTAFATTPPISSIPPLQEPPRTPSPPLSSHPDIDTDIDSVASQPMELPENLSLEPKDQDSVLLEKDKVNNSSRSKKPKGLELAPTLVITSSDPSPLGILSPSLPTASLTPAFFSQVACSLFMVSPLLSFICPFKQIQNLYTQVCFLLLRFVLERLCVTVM
Outline: as §1

[16] = target: T10, ETV2 (Homo sapiens, UniProt O00321 1-342); conditions: protein: recombinant; tags: N-terminal GST; dsDNA, one strand shown
T10 sequence: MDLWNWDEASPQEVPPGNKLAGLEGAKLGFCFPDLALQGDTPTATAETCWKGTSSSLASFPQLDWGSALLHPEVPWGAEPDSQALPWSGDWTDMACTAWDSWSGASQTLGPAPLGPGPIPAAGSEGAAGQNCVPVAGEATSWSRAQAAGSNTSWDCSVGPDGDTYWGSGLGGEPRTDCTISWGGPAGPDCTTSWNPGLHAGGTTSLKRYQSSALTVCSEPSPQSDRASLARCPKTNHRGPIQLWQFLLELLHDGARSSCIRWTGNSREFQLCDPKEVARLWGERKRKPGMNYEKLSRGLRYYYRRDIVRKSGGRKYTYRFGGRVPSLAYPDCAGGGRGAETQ
Outline: as §1

[17] = target: T11, ELF3 (Homo sapiens, UniProt P78545 1-371); conditions: protein: recombinant; tags: N-terminal GST; dsDNA, one strand shown
T11 sequence: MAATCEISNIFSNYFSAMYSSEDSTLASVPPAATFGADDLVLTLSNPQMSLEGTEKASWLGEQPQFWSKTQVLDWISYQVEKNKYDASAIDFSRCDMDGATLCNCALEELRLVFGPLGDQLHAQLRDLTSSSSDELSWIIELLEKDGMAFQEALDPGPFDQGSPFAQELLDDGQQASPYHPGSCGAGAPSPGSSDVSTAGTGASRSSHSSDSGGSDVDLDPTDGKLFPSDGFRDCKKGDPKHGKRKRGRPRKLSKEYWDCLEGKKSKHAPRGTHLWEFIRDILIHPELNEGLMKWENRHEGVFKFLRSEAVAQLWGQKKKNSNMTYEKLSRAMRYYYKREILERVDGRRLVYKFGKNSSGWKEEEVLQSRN
Outline: as §1

[18] = target: CRX (Homo sapiens, UniProt O43186 1-299); conditions: protein: recombinant; tags: N-terminal GST; dsDNA, one strand shown
Chain of CRX (O43186 whole entry): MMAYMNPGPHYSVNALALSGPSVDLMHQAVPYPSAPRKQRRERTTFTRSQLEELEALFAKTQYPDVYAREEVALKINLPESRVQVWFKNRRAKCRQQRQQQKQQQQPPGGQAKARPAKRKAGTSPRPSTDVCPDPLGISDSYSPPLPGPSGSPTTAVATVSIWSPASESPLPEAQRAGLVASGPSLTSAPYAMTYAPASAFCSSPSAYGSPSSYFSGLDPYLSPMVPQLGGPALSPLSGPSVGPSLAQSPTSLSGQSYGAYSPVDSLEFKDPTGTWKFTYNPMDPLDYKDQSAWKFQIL
Outline: as §1

[19] = target: ETV1 (Homo sapiens, UniProt P50549 1-477); conditions: protein: recombinant; tags: N-terminal GST; dsDNA, one strand shown
Chain of ETV1 (P50549 whole entry): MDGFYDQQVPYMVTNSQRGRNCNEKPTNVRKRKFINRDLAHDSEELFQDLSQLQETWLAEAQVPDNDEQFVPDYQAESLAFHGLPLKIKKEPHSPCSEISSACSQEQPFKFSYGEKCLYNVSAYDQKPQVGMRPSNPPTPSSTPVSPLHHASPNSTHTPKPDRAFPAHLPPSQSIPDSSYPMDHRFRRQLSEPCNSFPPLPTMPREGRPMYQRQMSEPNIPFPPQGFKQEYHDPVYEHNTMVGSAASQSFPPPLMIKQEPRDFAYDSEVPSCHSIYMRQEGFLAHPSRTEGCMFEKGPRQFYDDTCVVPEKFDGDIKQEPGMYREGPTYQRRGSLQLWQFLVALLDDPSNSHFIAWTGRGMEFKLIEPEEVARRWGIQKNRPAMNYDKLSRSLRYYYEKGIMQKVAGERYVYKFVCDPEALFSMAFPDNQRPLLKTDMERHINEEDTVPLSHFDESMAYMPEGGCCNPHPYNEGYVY
Outline: as §1

Sequence: TCACCT
- binding signal [1]: 1.25 fold enrichment (6-mer frequency, TF over GST control)
- binding signal [2]: 1.31 fold enrichment (6-mer frequency, TF over GST control)
- binding signal [3]: 1.27 fold enrichment (6-mer frequency, TF over GST control)
- binding signal [4]: 1.23 fold enrichment (6-mer frequency, TF over GST control)
- binding signal [5]: 1.2 fold enrichment (6-mer frequency, TF over GST control)
- binding signal [6]: 1.21 fold enrichment (6-mer frequency, TF over GST control)
- binding signal [7]: 1.21 fold enrichment (6-mer frequency, TF over GST control)
- binding signal [8]: 1.13 fold enrichment (6-mer frequency, TF over GST control)
- binding signal [9]: 1.22 fold enrichment (6-mer frequency, TF over GST control)
- binding signal [10]: 1.17 fold enrichment (6-mer frequency, TF over GST control)
- binding signal [11]: 1.18 fold enrichment (6-mer frequency, TF over GST control)
- binding signal [12]: 1.03 fold enrichment (6-mer frequency, TF over GST control)
- binding signal [13]: 1.31 fold enrichment (6-mer frequency, TF over GST control)
- binding signal [14]: 1.33 fold enrichment (6-mer frequency, TF over GST control)
- binding signal [15]: 1.12 fold enrichment (6-mer frequency, TF over GST control)
- binding signal [16]: 1.21 fold enrichment (6-mer frequency, TF over GST control)
- binding signal [17]: 1.25 fold enrichment (6-mer frequency, TF over GST control)
- binding signal [18]: 1.15 fold enrichment (6-mer frequency, TF over GST control)
- binding signal [19]: 1.19 fold enrichment (6-mer frequency, TF over GST control)
